Source: PubChem BioAssay
CYP2C19 act – human CYP2C19 activators, primary screen, biochemical, luminescence; 96,000 tested, under 10 active; AID 1025, 2008; recombinant CYP2C19, luciferin-H EGE luminescence; hits give high values; 0 = fully inhibited enzyme, 1 = untreated enzyme; activation factor at 5 µM;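 active = activation factor of at least 2 at 5 µM in the primary screen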;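 note: 0 = wells with 2.5 mM tranylcypromine and 1 = vehicle-only wells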
CYP2C19 inh – blockers of cytochrome P450 2C19 activity – biochemical, luminescence, ADME assay, primary screen; P33261; CYP2C19 Supersomes, luciferin-H EGE luminescence, 30 min; inhibition, % at 5 µM; actives 21% (n = 96,000);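 active = CYP2C19 inhibition above a set limit at 5 µM in the primary screen, cut at about 50% in these data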;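 note: plate controls were negative control wells for no effect and 2.5 mM tranylcypromine positive control for full effect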
CYP2C9 activ – human CYP2C9 activators, primary screen, biochemical, luminescence; actives 1.4% (n = 96,000); AID 1024, 2008; activation factor at 5 µM; recombinant CYP2C9, luciferin-H conversion; hits give high values; factor 1 = untreated enzyme, 0 = blocked;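 active = activation factor of 2 or more for CYP2C9 at a 5 µM dose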;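 note: 0 = sulfaphenazole-blocked wells and 1 = vehicle-only wells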
Target sequence (P11712 whole entry, looked up): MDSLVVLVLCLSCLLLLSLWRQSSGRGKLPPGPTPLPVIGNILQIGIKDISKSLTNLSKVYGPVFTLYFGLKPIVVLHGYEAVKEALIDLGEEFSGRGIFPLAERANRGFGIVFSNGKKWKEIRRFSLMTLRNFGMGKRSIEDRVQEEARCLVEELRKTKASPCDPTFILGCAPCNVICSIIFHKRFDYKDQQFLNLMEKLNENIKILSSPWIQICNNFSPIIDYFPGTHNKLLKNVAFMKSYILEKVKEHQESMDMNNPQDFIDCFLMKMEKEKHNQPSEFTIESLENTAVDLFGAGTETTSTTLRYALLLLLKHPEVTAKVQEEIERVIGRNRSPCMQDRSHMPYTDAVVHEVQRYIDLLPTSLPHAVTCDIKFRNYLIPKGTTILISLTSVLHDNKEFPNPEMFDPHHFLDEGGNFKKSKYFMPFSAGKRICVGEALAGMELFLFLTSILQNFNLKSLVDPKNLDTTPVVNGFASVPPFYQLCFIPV
CYP2C9 inh – blockers of cytochrome P450 2C9 activity – biochemical, luminescence, ADME assay, primary screen; inhibition, % at 5 µM; actives 20% (n = 96,000); CYP2C9 Supersomes, luciferin-H conversion; P11712;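 active = blocking of liver enzyme CYP2C9 beyond about 50% at 5 µM, limit read from the data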
Measles CPE – compounds protecting cells from measles virus cytopathic effect, primary screen, measles RdRp inhibitor project, single point, MLSMR library, absorbance; Measles virus-infected cells, CPE protection; protection (pct of control), % at 4 µM; actives 1.5% (n = 140,000); in the data active = protection mostly above about 24%, no sharp cut-off; inactive = mostly below about 26%
Active calls of the source: *; · = no result shown. Most compounds without a hit are left out; they make up all but 22% or so of the library.

SMILES	CYP2C19 act	CYP2C19 inh	CYP2C9 activ	CYP2C9 inh	Measles CPE
Cc1ccccc1Nc1nc(-c2sc(NC(=O)c3ccccc3)nc2C)cs1	0.4	55*	0.9	10	16
CCOC(=O)N1CCC(N2C(=O)c3ccccc3C2Nc2cccnc2)CC1 (stereo unspecified)	1.1	-12	0.9	12	9
CCCn1nc2cc(C(=O)N(CC)c3ccc(OC)cc3)ccc2c1OCC	0.8	17	0.7	26	15
O=C1CC(c2ccccc2)CC(O)=C1C=NCc1ccccc1 (stereo unspecified)	0.8	22	0.8	18	3
NNC(=O)CNC(c1ccccc1)c1cc(Br)ccc1NC(=O)CCN1CCOCC1 (stereo unspecified)	0.8	16	0.9	11	13
CCn1c2ccccc2c2cc(Nc3cc(C)nc4ncnn34)ccc21	0.8	16	0.8	21	4
CCC(C)NC(=O)C1CCN(S(=O)(=O)c2cccs2)CC1 (stereo unspecified)	1	5	0.5	52*	12
CC(C)C(NC(=O)CSc1ccc(Cl)cc1)C(C)C	0	100*	0.3	66*	6
CC(CC(=O)O)CC(=O)Nc1ccc(S(N)(=O)=O)cc1 (stereo unspecified)	1.2	-16	1.1	-14	12
CCCn1c(N)c(N2CCCCC2)c(=O)n(CC(=O)Nc2ccccc2C)c1=O	0.6	38	0.5	53*	14
CCCN1C(=O)c2ccc(C(=O)Nc3cc(C)on3)cc2C1=O	0.9	9	1	-3	2
CCc1nnc(NC(=O)Cc2ccc(OC)cc2)s1	0.9	7	1.1	-15	19
CCOC(=O)CC(NC(=O)c1cc2cccc(OC)c2oc1=O)c1cccc([N+](=O)[O-])c1 (stereo unspecified)	·	·	·	·	4
Cc1ccc(C(CC(=O)N2CCCC2)c2ccccc2)c(O)c1C (stereo unspecified)	0	96*	0	96*	3
CCCn1c(SCC(=O)Nc2cc(S(=O)(=O)N3CCOCC3)ccc2OC)n[nH]c1=O	·	·	·	·	50*
Cc1ccc(C)c(NC(=O)CS(=O)(=O)c2cn(C)c3ccccc23)c1	·	·	·	·	22
O=C(c1ccccc1)N1CCCC(c2nc3c(nnn3Cc3ccccc3)c(=O)[nH]2)C1 (stereo unspecified)	0.8	24	0.2	78*	2
N#Cc1ccc(-c2ccc(OCC(=O)NCC(=O)Nc3ccc(F)c(F)c3F)cc2)cc1	·	·	·	·	5
C/C(=N\NC(=O)c1ccn(C)n1)c1ccc(NC(=O)C2CCCC2)cc1	·	·	·	·	26
O=C(O)CNC(=O)c1ccccc1F	1.2	-18	1.2	-24	·
CC1Cc2ccccc2C(=O)N1 (stereo unspecified)	1.1	-9	1.1	-8	12
O=C(Nc1cc(C(F)(F)F)ccc1N1CCCC1)c1ccc2c(c1)OCO2	0.3	69*	0.2	77*	40
COc1ccc(NC(=O)C2CCN(c3cc(-c4ccccc4)nc4ncnn34)CC2)cc1OC	0.7	25	0.6	38	14
CCOC(=O)CCC(=O)NCc1ccc2c(c1)cc(C)n2C	1.1	-6	1.4	-45	2
O=c1ccc(NS(=O)(=O)c2ccc(Cl)cc2)cn1Cc1ccc(Cl)c(Cl)c1	0	97*	0.1	90*	3
SMILES	CYP2C19 act	CYP2C19 inh	CYP2C9 activ	CYP2C9 inh	Measles CPE
Cc1cc(C)cc(Oc2ccccc2/C=C\C(=O)O)c1	1	-4	1.1	-9	5
CC(C)(C)C(=O)NCCCc1nc2ccccc2n1CCCOc1ccc(Cl)cc1	0.6	42	0.2	84*	4
CCc1ccc(NC(=O)Cn2c(=O)n(CCCC(=O)NCc3ccco3)c(=O)c3ccccc32)cc1	0.9	10	0.7	28	4
COc1ccc(OC(C)C(=O)N2CCc3ccccc3C2)cc1 (stereo unspecified)	0.5	52*	0.8	23	9
O=C(Nc1ccc2c(c1)OCCO2)c1cnc2n(c1=O)CCS2	0.9	7	0.9	6	24
CC(=O)c1cccc(S(=O)(=O)N2CCCC(c3nc(-c4ccc(C)o4)no3)C2)c1 (stereo unspecified)	0.6	38	0.7	30	15
CCCCC(=O)Nc1cccc(C(=O)N/N=C/c2ccc(OC)cc2OC)c1	·	·	·	·	4
O=C(Nc1c(F)cc(F)cc1Br)c1cc(-c2ccc(O)cc2)on1	0.1	87*	1.6	-58	11
CCCn1c(SCC(=O)c2cc(OC)ccc2OC)nnc1-c1ccco1	0	97*	0.5	46	8
COc1ccc(OC)c(C(c2nnnn2C2CCCC2)N2CCN(c3ccc(F)cc3)CC2)c1 (stereo unspecified)	0.2	81*	0.4	63*	9
CCOC(=O)c1c(C)[nH]c(C(=O)CN2C(=O)NC(C)(c3ccc(C)cc3)C2=O)c1C (stereo unspecified)	0.2	83*	0.3	75*	3
O=C(C1CCCCC1)N1CCCC(c2nc3c(nnn3Cc3ccccc3)c(=O)[nH]2)C1 (stereo unspecified)	0.8	20	0.6	35	5
CC(=O)Nc1cc(C(=O)OC(C(=O)c2ccccc2)c2ccccc2)ccc1C (stereo unspecified)	0.4	59*	0.4	60*	19
Nc1cccc(Nc2nc(OC(C(F)(F)F)C(F)(F)F)nc(OC(C(F)(F)F)C(F)(F)F)n2)c1	0.9	6	0.8	19	42*
O=C(O)c1ccc(CS(=O)(=O)c2cccc(C(F)(F)F)c2)o1	·	·	·	·	25
[O-][n+]1onc2c1CCc1c-2nc(-c2ccccc2)n1OCc1ccccc1	1	4	0.9	9	5
O=C(Nn1c(SCc2ccccc2F)nc2ccsc2c1=O)c1ccccc1	·	·	·	·	6
COc1ccc(-c2nc(SCC(=O)NC3CCCC3)c(-c3ccc(OC)cc3)[nH]2)cc1	·	·	·	·	6
COCCOC(=O)C1=C(C)NC(=O)N(C(C)=O)C1c1ccc(Cl)cc1 (stereo unspecified)	0.4	58*	0.3	66*	4
Cc1cc(C)nc(NS(=O)(=O)c2ccc(NC(=O)c3ccc(S(=O)(=O)N4CC(C)OC(C)C4)cc3)cc2)n1 (stereo unspecified)	·	·	·	·	15
COc1ccc(NS(=O)(=O)c2ccc(S(=O)(=O)N3CCCC3)cc2)cc1	0.7	31	0.3	69*	11
COc1ccc(Cl)cc1N(CC(=O)Nc1ccc2c(c1)OCCO2)S(C)(=O)=O	0.2	76*	0.3	69*	8
CCC[N+](CC#Cc1ccccc1)(CCC)CC(=O)OCC	·	·	·	·	8
C=CCn1c(SCC(=O)Nc2cc(C)ccc2C)nnc1-c1cnccn1	0.2	83*	1	3	9
Cc1nn(C)c(C)c1S(=O)(=O)N1CCCC(C(=O)NCCc2ccc(Cl)cc2)C1 (stereo unspecified)	0.9	7	1.1	-13	23
CCOc1ccc(Br)cc1S(=O)(=O)Nc1ccccc1N1CCOCC1	0.2	78*	0.4	55*	7
CCN1CCN(CC(=O)c2c[nH]c3ccc(C)cc23)CC1	1.2	-19	0.5	51*	2
CC1CCc2sc3ncnc(N4CCOCC4)c3c2C1 (stereo unspecified)	0	96*	0.4	61*	2
CCSC(=O)N(CC)CC(=O)Nc1c(CC)cccc1CC	0.6	42	0.7	28	32*
